Records with an inconclusive call do not appear. Activity calls are given as the source filed them. Calls follow the shape of the dose curve; as a rule, active = well fitted cell-killing curve with a large enough effect; inconclusive = small, poorly fitted or top-dose-only effect, or effect the other way; inactive = flat fitted curve, though single readings scatter.
What was measured:
Assay in all cases: Primary qHTS to identify gynecologic anti-cancer compounds using libraries of approved drugs and bioactive compounds (AID 1345084); also: nearly all actives have a fitted effect of over 55% in size
C33A = conditions: Gynecologic cancer cell panel viability, ATPlite luminescence, 48 h; series mostly up to 57.5 µM
Method in brief: (§1)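 Cells, 1,000 per well, plated 16 h, then exposed 48 h at 37 C to compounds. Viability by ATPlite luminescence after 15 min at room temperature.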

CAOV3 = conditions: Gynecologic cancer cell panel viability, ATPlite luminescence, 48 h; series mostly up to 57.5 µM
Method in brief: as §1

CASKI = conditions: Gynecologic cancer cell panel viability, ATPlite luminescence, 48 h; series mostly up to 57.5 µM
Method in brief: as §1

Es-2 = conditions: Gynecologic cancer cell panel viability, ATPlite luminescence, 48 h; series mostly up to 57.5 µM
Method in brief: as §1

HeLa = conditions: Gynecologic cancer cell panel viability, ATPlite luminescence, 48 h; series mostly up to 57.5 µM
Method in brief: as §1

Hek293T = conditions: Gynecologic cancer cell panel viability, ATPlite luminescence, 48 h, control line for the selectivity index; series mostly up to 57.5 µM
Method in brief: as §1

JEG-3 = conditions: Gynecologic cancer cell panel viability, ATPlite luminescence, 48 h; series mostly up to 57.5 µM
Method in brief: as §1

OV90 = conditions: Gynecologic cancer cell panel viability, ATPlite luminescence, 48 h; series mostly up to 57.5 µM
Method in brief: as §1
% is scaled to controls: 0 for no effect and ±100 for the full control effect.

CC(C)=CCCC1(C)C2CCC1(C)C(O)C2 (configuration not stated)
inactive: Potency (C33A) | Potency (CAOV3) | Potency (CASKI) | Potency (Es-2) | Potency (HeLa) | Potency (Hek293T) | Potency (JEG-3) | Potency (OV90)

COc1cc(F)c(C(C)C)cc1-c1ccc(C(F)(F)F)cc1CN1C(=O)OC(c2cc(C(F)(F)F)cc(C(F)(F)F)c2)C1C (configuration not stated)
inactive: Potency (C33A) | Potency (CAOV3) | Potency (CASKI) | Potency (Es-2) | Potency (HeLa) | Potency (Hek293T) | Potency (JEG-3) | Potency (OV90)

CC(C)c1ccc(NC(=O)Cn2cnc3c2c(=O)n(C)c(=O)n3C)cc1
inactive: Potency (C33A) | Potency (CAOV3) | Potency (CASKI) | Potency (Es-2) | Potency (HeLa) | Potency (Hek293T) | Potency (JEG-3) | Potency (OV90)

CC(=O)O[C@@H]1[C@@H](O)[C@H](O[C@@H]2[C@@H](O)[C@@H](O)[C@H](O[C@H]3[C@H](O[C@H]4[C@H](O[C@H]5CC[C@@]6(C)C(CC[C@]7(C)C6CC=C6[C@@H]8CC(C)(C)CC[C@]8(C(=O)O)CC[C@]67C)[C@]5(C)CO)O[C@H](CO)[C@@H](O)[C@@H]4O)OC[C@@H](O)[C@@H]3O)O[C@H]2C)OC[C@H]1O (some centres not stated)
inactive: activity change, negative = cytotoxicity (C33A) -4.66% [at 11.6 µM] | activity change, negative = cytotoxicity (CAOV3) 10.9% [at 11.6 µM] | activity change, negative = cytotoxicity (CASKI) 17% [at 11.6 µM] | activity change, negative = cytotoxicity (Es-2) -1.31% [at 11.6 µM] | activity change, negative = cytotoxicity (HeLa) 2.05% [at 11.6 µM] | activity change, negative = cytotoxicity (Hek293T) 1.05% [at 11.6 µM] | activity change, negative = cytotoxicity (JEG-3) 13.7% [at 11.6 µM] | activity change, negative = cytotoxicity (OV90) 10.1% [at 11.6 µM]

COC1C(OC(=O)/C=C/C=C/C=C/C=C/C(=O)O)CCC2(CO2)C1C1(C)OC1CC=C(C)C (configuration not stated)
inactive: Potency (C33A) | Potency (CAOV3) | Potency (CASKI) | Potency (Es-2) | Potency (HeLa) | Potency (Hek293T) | Potency (JEG-3) | Potency (OV90)

CC1(C)Oc2ncnc(N)c2N=C1c1ccc(C23CCC(CC(=O)O)(CC2)CC3)cc1
inactive: Potency (C33A) | Potency (CAOV3) | Potency (CASKI) | Potency (Es-2) | Potency (HeLa) | Potency (Hek293T) | Potency (JEG-3) | Potency (OV90)

CO[C@H]1O[C@@H]2O[C@@]3(C)CCC4[C@H](C)CCC([C@H]1C)[C@]42OO3 (some centres not stated)
inactive: Potency (C33A) | Potency (CAOV3) | Potency (CASKI) | Potency (Es-2) | Potency (HeLa) | Potency (Hek293T) | Potency (JEG-3) | Potency (OV90)

Fc1ccc(N2CCN(CCC3OCCc4ccccc43)CC2)cc1 (configuration not stated)
inactive: Potency (C33A) | Potency (CAOV3) | Potency (CASKI) | Potency (Es-2) | Potency (HeLa) | Potency (Hek293T) | Potency (JEG-3) | Potency (OV90)

O=C1Nc2ccccc2-c2nc3ccccc3c(=O)n2-c2c(O)cccc21
inactive: Potency (C33A) | Potency (CAOV3) | Potency (CASKI) | Potency (Es-2) | Potency (HeLa) | Potency (Hek293T) | Potency (JEG-3) | Potency (OV90)

CCCNCCc1ccc(NS(=O)(=O)c2ccc(OC(F)(F)F)cc2)cc1
inactive: Potency (C33A) | Potency (CAOV3) | Potency (CASKI) | Potency (Es-2) | Potency (HeLa) | Potency (Hek293T) | Potency (JEG-3) | Potency (OV90)

O=C(CSc1nc2ccccc2c(=O)n1-c1ccccc1)Nc1ccc2c(c1)CCC2
inactive: Potency (C33A) | Potency (CAOV3) | Potency (CASKI) | Potency (Es-2) | Potency (HeLa) | Potency (Hek293T) | Potency (JEG-3) | Potency (OV90)

CC(=O)O[C@@H]1C[C@]2(C)[C@@]3(CCC4[C@@]5(C)CC[C@H](O[C@@H]6O[C@H](C(=O)O)[C@@H](O)[C@H](OC7OC(CO)C(O)C(O)[C@H]7O[C@@H]7O[C@@H](C)[C@H](O)[C@@H](O)[C@H]7O[C@@H]7OC[C@](O)(CO)[C@H]7O)[C@H]6OC6OC(CO)C(O)C(O)C6O)C(C)(C)C5CC[C@]42C)OC[C@@]12CCC(C)(C)CC23 (some centres not stated)
inactive: activity change, negative = cytotoxicity (C33A) 2.65% [at 6.55 µM] | activity change, negative = cytotoxicity (CAOV3) 0.174% [at 6.55 µM] | activity change, negative = cytotoxicity (CASKI) 16.9% [at 6.55 µM] | activity change, negative = cytotoxicity (Es-2) -3.44% [at 6.55 µM] | activity change, negative = cytotoxicity (HeLa) -0.755% [at 6.55 µM] | activity change, negative = cytotoxicity (Hek293T) -10.7% [at 6.55 µM] | activity change, negative = cytotoxicity (JEG-3) -4.85% [at 6.55 µM] | activity change, negative = cytotoxicity (OV90) -14.9% [at 6.55 µM]

CC(C)S(=O)(=O)c1ccc2nccc(Nc3ccc4scnc4c3)c2c1
inactive: Potency (C33A) | Potency (CAOV3) | Potency (CASKI) | Potency (Es-2) | Potency (HeLa) | Potency (Hek293T) | Potency (JEG-3) | Potency (OV90)

C[C@@H]1O[C@@H](O[C@H]2[C@@H]3C=CO[C@@H](O[C@@H]4O[C@H](CO)[C@@H](O)[C@H](O)[C@H]4O)[C@@H]3[C@@]3(CO)O[C@@H]23)[C@H](O)[C@H](OC(=O)/C=C/c2ccccc2)[C@H]1O
inactive: Potency (C33A) | Potency (CAOV3) | Potency (CASKI) | Potency (Es-2) | Potency (HeLa) | Potency (Hek293T) | Potency (JEG-3) | Potency (OV90)

C[C@H](Nc1cc2c(-c3ccc4c(c3)OCO4)noc2cn1)c1ccccc1
inactive: Potency (C33A) | Potency (CAOV3) | Potency (CASKI) | Potency (Es-2) | Potency (HeLa) | Potency (Hek293T) | Potency (JEG-3) | Potency (OV90)

Nc1nc2c(cnn2CCCc2ccc(O)cc2)c2nc(-c3ccco3)nn12
inactive: Potency (C33A) | Potency (CAOV3) | Potency (CASKI) | Potency (Es-2) | Potency (HeLa) | Potency (Hek293T) | Potency (JEG-3) | Potency (OV90)

COc1cccc(CN(C(=O)CC(C)(C)C)[C@H]2C[C@H](C(=O)N3CCNCC3)N(Cc3ccc4c(c3)OCO4)C2)c1
inactive: Potency (C33A) | Potency (CAOV3) | Potency (CASKI) | Potency (Es-2) | Potency (HeLa) | Potency (Hek293T) | Potency (JEG-3) | Potency (OV90)

CC(OC1OCCN(Cc2n[nH]c(=O)[nH]2)C1c1ccc(F)cc1)c1cc(C(F)(F)F)cc(C(F)(F)F)c1 (configuration not stated)
inactive: Potency (C33A) | Potency (CAOV3) | Potency (CASKI) | Potency (Es-2) | Potency (HeLa) | Potency (Hek293T) | Potency (JEG-3) | Potency (OV90)

COc1ccc(-n2c(SCCCN3C(=O)c4cccc5cccc(c45)C3=O)nnc2-c2ccncc2)cc1
inactive: Potency (C33A) | Potency (CAOV3) | Potency (CASKI) | Potency (Es-2) | Potency (HeLa) | Potency (Hek293T) | Potency (JEG-3) | Potency (OV90)

Reference: PubChem BioAssay (NCATS)
